# Biological target: DMXL1
# Assay: pooled miR-30 sensor sort-seq; sequence = guide strand
# Conditions: shRNA
# Also: reference of the scale not given here.
row,Sequence,sensor-assay potency score (higher = more potent)
1,ATTACTTACACATTCTACTTTA,-0.377
2,TACATTTCTAAATAGTATCTAC,-0.076
3,TTGACTGCTTTCACATTTGTTT,-0.678
4,TTCGCTAATATATACAACTAAG,-0.796
5,TTTCTAAATAGTATCTACTTAA,-0.599
6,TAACATTTCCATAAGACGCTGC,0.508
7,TTACACATTCTACTTTAGGCAA,-0.183
8,TTCTATATCATCATCTACCCAA,-0.207
9,TTATTTGAAAATTAGGATGGGA,0.431
10,TAATTCTTGCTTTACCTCCAGG,-0.447
11,TTTTTCTGAACTTCCATCTGGA,0.702
12,TTTCATTAAATGAACTTGGGAA,0.382
13,TTTGTTTCTGAAAACACTGCTA,0.164
14,TTCATTTTCATTTAGACTCAGA,-0.406
15,TTTCTATTAATGGTAGATCTGG,-0.715

# Biological target: DNAJA2
# Assay: as above
# Conditions: shRNA
row,Sequence,sensor-assay potency score (higher = more potent)
1,TTTCTTTAAATTTGTCTCCTGC,0.759
2,TTTCATGCCTTTGTCTACGTGG,-0.148
3,TTGATAGTACTTCATATGCAAA,-1.43
4,TTCTTCAGCTCGTTCTCGCTGG,-0.323
5,TACCTCATGTTCTTTCTCCTGT,0.929
6,TATTTCACCACAATCTGACGTC,0.583
7,AATTATGTTAGGAACTTCCGGT,-0.0625
8,TTCAAGAATCTTGACTTCTTTA,-0.418
9,TAGAGCTTCAACAAGTCCTATT,-0.658
10,TATTCCTTGGCTAACTTTCTGT,-0.171
11,TCGAGTGCTATCAAATTCCTGA,0.237
12,TAGTTCAGAAAGCTTGTCTGGG,0.299

# Biological target: DNAJB11
# Assay: as above
# Conditions: shRNA
row,Sequence,sensor-assay potency score (higher = more potent)
1,TTCGGAACCGTAAATCTCCAGG,-0.565
2,TCTTATAGAAATCTCGTCCGGC,0.334
3,TTTGTGTACAAATCATCTCCTC,-0.115
4,TCTTCCATAGCTTCGCTCCTGG,-0.0366
5,TTGTGTACAAATCATCTCCTCT,-0.302
6,TTCGTCGCAGACCACCTCCTGG,-1.23
7,TTCACCATAAGTATCGTACTGT,0.409
8,TATTTCTGTCTTGCTGACGAGG,-1.05
9,TTTGTTTCTAACTACTTCCACA,-0.721
10,TATACCTTCTGCACTGACCCTT,0.681
11,TCTATTTCTACTTCCAGCGTTC,-0.287
12,TTCTTCACCATAAGTATCGTAC,-0.183

# Source: the OligoGym collection
